# Screening data (PubChem)
# The list is not random: actives were taken first. Their share in the collection is about 1.8%.
# IEC-6 tox: IEC-6 cytotoxicity, counter-screen for KLF5 inhibitors | AID 1825 | luminescence viability | 0.78% of 290,000 active | inhibition, % at 5 µM; in the data active = inhibition above about 22%;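 note: 0% = plate median of test compound wells and 100% = cytotoxic reference compound wells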
# APP 5UTR inh: APP translation inhibition | 0.82% of 190,000 active | inhibition, % at 2 µM | SH-SY5Y APP 5'UTR-luciferase reporter, luminescence;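 active = inhibition above a set limit, derived from the sample mean plus 3 SD, cut at about 45% in these data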
# Ba/F3 V617F tox: loss of viability in JAK2V617F-driven Ba/F3 cells; Ba/F3 EpoR-JAK2V617F viability, ATP luminescence; inhibition, % at 5.6 µM; 1.1% of 220,000 active; AID 1446;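 active = inhibition above the campaign mean plus 3 SD over all tested compounds, cut at about 24% in these data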;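 note: cytokine-independent growth of Ba/F3 cells driven by EpoR plus mutant JAK2; 0% = DMSO-treated cells and 100% = JAK inhibitor I control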
# BaF3 parental: parental Ba/F3 viability inhibition as JAK2V617F counter-screen. CellTiter-Glo ATP luminescence. 1.1% of 220,000 active. inhibition, % at 5.6 µM;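 active = inhibition above a per-campaign cutoff, the mean inhibition of all tested compounds plus 3 SD, cut at about 27% in these data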;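 note: 0% = DMSO wells and 100% = JAK Inhibitor I control wells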
# KLF5 inhibitor: kruppel-like factor 5 inhibition; DLD-1 KLF5 promoter-luciferase reporter, luminescence; inhibition, % at 5 µM; 0.23% of 290,000 active;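 active = inhibition above a per-plate limit of that plate's mean compound inhibition plus 3 SD, cut at about 60% in these data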;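 note: 0% = DMSO wells and 100% = LY294002 at 200 µM; higher means less KLF5 promoter-driven luciferase light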
# Numbers without * were called inactive; x = not tested or not shown.
SMILES,IEC-6 tox,APP 5UTR inh,Ba/F3 V617F tox,BaF3 parental,KLF5 inhibitor
CNc1nc(-c2ccc3c(c2)CCN3C(=O)CC(C)(C)C)c(C)s1,-2,-4,-2,7,-13
Nn1cnnc1N/N=C/c1ccc(F)cc1,-4,x,x,x,-18
COc1cc(C2Nc3cccc4cccc(c34)N2)cc(OC)c1OC(C)=O,-2,9,0,40*,-6
Cc1ccc2[nH]c3c(N4CCCCCC4)ncnc3c2c1,7,-3,46*,48*,-41
CSc1ncnc2c1cnn2-c1ccc(C)cc1C,2,-18,3,5,3
COc1ccc(C2C(C#N)=C(N)Oc3c2ccc2cccnc32)cc1OC (stereo not drawn),17,92*,78*,76*,53
Fc1ccc(/C=N/n2cnn(Cc3ccccc3Cl)c2=S)cc1,-6,62*,-3,1,-14
CSc1ncc(Cl)c(C(=O)Nc2cccc3ccccc23)n1,4,-8,-1,2,-4
Cc1ccc(S(=O)(=O)/C(C#N)=C/c2c(N3CCN(Cc4ccccc4)CC3)nc3ccccn3c2=O)cc1,-8,x,x,x,-8
Cc1nn(C)c2ncc(C(=O)c3cc(F)ccc3O)cc12,-5,52*,-2,3,-27
COc1ccc(OC)c(NC(=O)COC(=O)CSc2ccc(Cl)cc2)c1,0,15,-1,6,-20
COc1ccccc1/C=N/NC(=O)C(=O)N1CCN(c2ccccc2OC)CC1,-4,-2,1,4,-17
CCOC(=O)c1ccccc1NC(=O)CN(c1ccccc1OCC)S(C)(=O)=O,-6,16,0,2,-22
COc1ccc(/C=N\NC(=O)c2ccccc2Br)cc1COc1ccccc1,8,x,x,x,-33
Cc1cc(N2CCCC2=O)cc(C)c1S(=O)(=O)NCCOc1ccc(C(C)(C)C)cc1,-2,-8,22,36*,-38
Cc1ccc(-c2nc3sc4c(N)ncnc4c3c3c2CCCC3)cc1,4,-1,2,0,-2
CCCc1nnc(NC(=O)CCC(=O)NCCc2ccc(Cl)cc2)s1,2,x,x,x,2
O=C(N/N=C/c1ccc(Cl)cc1)c1sccc1OCc1ccc(F)cc1,22,x,72*,47*,23
CCCc1cc(=O)oc2cc(OCC(=O)N3CCN(C(=O)C4COc5ccccc5O4)CC3)ccc12 (stereo not drawn),2,x,x,x,-12
COc1ccc(-c2cc(C(=O)NN)[nH]n2)cc1,-1,84*,-3,-1,-48
COc1ccc(NC(=O)CSc2nc3ccccc3c(=O)n2CCCC(=O)NCC2CCCO2)c(OC)c1 (stereo not drawn),3,x,x,x,-9
CN1/C(=C\C=Nc2ccc3ccccc3c2)C(C)(C)c2ccccc21,14,-15,48*,42*,-13
Cc1nn(C(C)C(=O)c2cccc(Cl)c2)c(C)c1[N+](=O)[O-] (stereo not drawn),1,12,0,4,6
Clc1ccccc1-c1nnc2sc(-c3ccncc3)nn12,6,-3,3,5,-56
Cc1ccc(NC2CCCN(C(=O)CN3C(=O)c4ccccc4C3=O)C2)cc1C (stereo not drawn),-2,x,x,x,-40
SMILES,IEC-6 tox,APP 5UTR inh,Ba/F3 V617F tox,BaF3 parental,KLF5 inhibitor
COc1ccc(C)cc1N(C)C(=O)Cc1c(C(=O)O)n(C)c2ccccc12,11,x,x,x,-1
Cn1cnnc1SC(C(=O)Nc1cccc(C(F)(F)F)c1)c1ccccc1 (stereo not drawn),1,13,-1,10,-18
CSc1ccccc1C(=O)NC1CCSc2ccccc21 (stereo not drawn),-1,x,x,x,14
OCCN(CCO)CC(O)COc1ccc(C23CC4CC(CC(C4)C2)C3)cc1 (stereo not drawn),-7,53*,-3,6,2
COc1cc(/C=N/NC(=O)c2cc(C)oc2C)cc(OC)c1OC,10,18,-2,3,-20
Cc1ccc(C(=O)Nc2ncc(Cc3ccc(F)cc3)s2)o1,45*,-134,80*,71*,-107
NC(=S)Nc1ccc(Oc2ccc(NC(N)=S)cc2)cc1,-1,-8,4,8,-16
CCC(O)C1CCN(C(=O)c2cc(COc3ccc4ncccc4c3)on2)CC1 (stereo not drawn),14,4,47*,68*,42
O=C(NCc1cccnc1)c1c[nH]c2cc3c(cc2c1=O)OCCO3,9,-80,27*,41*,-63
COc1ccc(-c2c[n+](CC(=O)c3cccs3)c3n2CCC3)cc1,2,x,19,29*,-8
CCCC(=O)c1c(NCCO)cc(C)oc1=O,11,-3,-4,-1,-18
COc1ccc(C(=O)Nc2ccc(-c3nnn(CC(=O)NCc4ccco4)n3)cc2)cc1,9,x,0,-1,1
O=C(CN1CCN(Cc2ccccc2Cl)CC1)N/N=C/c1ccco1,4,x,-5,3,-16
CC#CCNCc1ccccc1,-6,-2,2,35*,-42
Cc1ccc(CNC(=O)c2cc(Cl)cc(Cl)c2)n1C,0,x,x,x,-4
CC1=C([N+](=O)[O-])C(c2cccc(Br)c2)C2=C(N1)c1ccccc1C2=O (stereo not drawn),77*,86*,77*,76*,48
Cc1cc(NC(=O)COC(=O)c2ccc(S(=O)(=O)N3CCCc4ccccc43)cc2)no1,2,92*,63*,49*,63*
Cc1ccc(C=Nc2ccccc2C(=O)Nc2ccccc2)cc1,0,19,0,7,-28
O=C(CN1C(=O)CSc2ccc(S(=O)(=O)N3CCOCC3)cc21)NCc1ccc(F)cc1,-9,x,x,x,-10
C=CCN(C(=O)CN1CCOCC1)c1nc(C)c(-c2ccccc2)s1,-12,-21,6,27*,-27
CCn1c(SC)nnc1-c1sc2cc(Cl)ccc2c1Cl,0,-5,2,40*,-33
CCc1ccc(-c2cc(C(=O)N/N=C/c3c[nH]c4ccccc34)[nH]n2)cc1,8,-208,3,9,-95
COc1ccc(-c2ccc(-c3nnn(CC(C)=O)n3)cc2)cc1,3,-87,0,6,-118
FC(F)Sc1ccc(NC2=NCCCCC2)cc1,5,x,x,x,-9
CCOC(=O)/C(=N/Nc1ccc(C)cc1)S(=O)(=O)c1ccc(Cl)cc1,4,63*,-1,6,1
COc1ccc(S(=O)(=O)Oc2ccccc2C(=S)N2CCOCC2)cc1,-1,x,x,x,-17
FC(F)(F)c1ccccc1NC(=S)N/N=C1\CC2CC=CC12 (stereo not drawn),0,86*,4,11,-3
